In the library only some 2.8% were active in any assay of this set; here they are far more common.
KCNH2 3.1 inh – KCNH2 3.1 (human) potassium channel inhibition; hit rate 0.95% among 340,000; U2OS KCNH2 3.1, thallium flux FluxOr; stronger effect = lower value; activity change, % (tested at about 1.8 µM);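 active means maximum activity change below -70%; inconclusive means maximum activity change from -70% to -50%; inactive means maximum activity change above -50%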;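 further: thallium influx rate constant from kinetic fluorescence after stimulation buffer; on the % scale 0 is the no-effect control and ±100 the full control effect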
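Thallium flux read-out: FluxOr dye with Red40 quencher in HBSS/HEPES, 45 min at RT. Rate constants from kinetic reads were normalized to positive and negative DMSO controls. Cells: U2OS virally expressing the 3.1 isoform.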
GLP1R cytotox – cytotoxicity counter-screen for GLP-1 receptor inverse agonists | HEK293 cAMP-luciferase reporter cells, luminescence, 24 h | Potency, µM (doses to about 38.3 µM), inactives show at the top dose activity change, negative = inhibition, most hits filed as inhibitors | AID 624418 | hit rate 0.13% among 410,000;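 further: loss of luciferase light is scored as toxicity; potency means the concentration at half of the fitted maximal effect; on the % scale 0 is the no-effect control and ±100 the full control effect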
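Step one: seed cells (200 cells/uL, DMEM with 10% Nu serum, 1% pen-strep). Step two: 12-hour incubation at 37 deg C. Step three: pin 23 nL compound, incubate 24 hr. Step four: add luciferase reagent, read luminescence 12 min later.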
GLP-1R inv ag – acts as inverse agonist at human GLP-1 receptor. hit rate 1.6% among 410,000. Potency, µM (doses to about 38.3 µM), inactives show at the top dose activity change, negative = inhibition, hits mostly inhibitors. HEK293 GLP-1R CRE-luciferase, luminescence, 24 h; GLP-1R form is constitutively active. AID 624417. P43220; further: potency means the concentration at half of the fitted maximal effect; on the % scale 0 is the no-effect control and ±100 the full control effect; nearly all actives have a fitted effect of over 55% in size
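Readout was luciferase luminescence, measured 12 min after detection reagent at room temperature. Beforehand, GLP-1R reporter HEK293 cells had sat 12 h, then received compounds for 24 hr at 37 deg C.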
GLS inh – inhibitors of human glutaminase (GLS); O94925; Potency, µM (top dose mostly 45.5 µM), inactives show at the highest dose activity change, negative = inhibition, hits mostly inhibitors; hit rate 0.21% among 410,000; GLS enzymatic activity, qHTS titration; further: potency means the concentration at half of the fitted maximal effect; on the % scale 0 is the no-effect control and ±100 the full control effect
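Compounds were pin-transferred onto hKGA, after which L-glutamine (1 mM solution) and a detection mix of glutamate oxidase, HRP and Amplex Red were added. Initial and 30 min RT fluorescence reads were collected.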
hERG WT inh – inhibitors of human wildtype KCNH2 potassium channel; Q12809; U2OS, BacMam KCNH2, thallium flux FluxOr; stronger effect = lower value; hit rate 0.37% among 340,000; activity change, % at 1.84 µM;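 active means maximum activity change below -70%; inconclusive means maximum activity change between -70% and -50%; inactive means maximum activity change above -50%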; further: on the % scale 0 is the no-effect control and ±100 the full control effect
Target sequence (Q12809 whole entry, looked up): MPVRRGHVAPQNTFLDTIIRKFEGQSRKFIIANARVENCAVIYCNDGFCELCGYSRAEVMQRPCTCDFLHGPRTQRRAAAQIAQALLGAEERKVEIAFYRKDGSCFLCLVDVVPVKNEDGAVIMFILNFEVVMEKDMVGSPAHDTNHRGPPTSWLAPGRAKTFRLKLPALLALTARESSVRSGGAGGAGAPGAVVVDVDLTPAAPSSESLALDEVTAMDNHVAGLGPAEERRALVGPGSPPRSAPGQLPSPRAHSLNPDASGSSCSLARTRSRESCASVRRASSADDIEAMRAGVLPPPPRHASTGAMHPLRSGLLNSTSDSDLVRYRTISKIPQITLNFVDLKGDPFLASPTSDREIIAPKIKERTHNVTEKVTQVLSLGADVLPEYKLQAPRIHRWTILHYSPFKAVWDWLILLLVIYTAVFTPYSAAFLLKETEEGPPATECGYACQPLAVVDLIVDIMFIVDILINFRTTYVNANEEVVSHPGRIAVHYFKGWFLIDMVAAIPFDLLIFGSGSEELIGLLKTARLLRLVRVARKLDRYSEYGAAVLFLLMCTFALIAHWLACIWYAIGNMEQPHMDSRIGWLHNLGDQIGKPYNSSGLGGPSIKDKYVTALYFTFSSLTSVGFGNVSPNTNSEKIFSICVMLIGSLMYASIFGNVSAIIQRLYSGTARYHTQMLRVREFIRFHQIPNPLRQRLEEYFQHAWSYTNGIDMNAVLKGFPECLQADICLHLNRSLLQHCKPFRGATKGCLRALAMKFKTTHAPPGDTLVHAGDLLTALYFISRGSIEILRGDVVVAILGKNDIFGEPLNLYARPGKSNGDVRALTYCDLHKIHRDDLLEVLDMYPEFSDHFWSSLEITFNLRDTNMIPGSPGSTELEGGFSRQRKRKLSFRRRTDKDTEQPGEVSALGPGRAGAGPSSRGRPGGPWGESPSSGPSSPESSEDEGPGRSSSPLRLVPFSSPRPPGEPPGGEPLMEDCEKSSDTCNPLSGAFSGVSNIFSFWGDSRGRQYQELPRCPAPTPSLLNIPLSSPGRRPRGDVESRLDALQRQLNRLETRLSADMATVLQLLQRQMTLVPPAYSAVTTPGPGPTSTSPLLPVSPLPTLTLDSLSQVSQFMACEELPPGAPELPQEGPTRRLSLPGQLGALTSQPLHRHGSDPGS
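U2OS cells were transduced with wild-type KCNH2 virus (2.03 x 10^8 / mL) for 4 h at room temperature, then cultured overnight at 37 C. Thallium flux was read with FluxOr dye. Rate constants were normalized to DMSO controls.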
GLP1R ag – activates the human GLP-1 receptor; P43220; HEK293 GLP-1R CRE-luciferase, luminescence, 4-6 h; cells express a hypersensitive GLP-1R form; Potency, µM (titrated, usually from 45.6 µM), inactives show at the highest dose activation, hits mostly activators; hit rate 0.007% among 380,000; further: potency means the concentration at half of the fitted maximal effect; % of control where 0% means no effect
* hit, by the source's call; ? = inconclusive; / = no result shown; [ ] = dose if it differs, or a comment. Unless noted, the call rests on the fitted dose curve; in most records, active means well fitted curve in the direction sought with a large enough effect; inconclusive means small, poorly fitted or top-dose-only effect, or another doubt; inactive means no such curve, though single readings can be large; an effect the other way counts as inactive or inconclusive.

SMILES | KCNH2 3.1 inh | GLP1R cytotox | GLP-1R inv ag | GLS inh | hERG WT inh | GLP1R ag
O=C(NCc1cccnc1)c1ccc(S(=O)(=O)N2CCOCC2)cc1 | -11 | 4% | 13% | -2% | 6 | -5%
CNC(=O)c1ccccc1Sc1ccc2c(/C=C/c3ccccn3)n[nH]c2c1 | / | / | / | -13% | / | 14%
O=C(c1cccs1)N1CCC(c2nc3c(nnn3Cc3ccccc3Cl)c(=O)[nH]2)CC1 | -9 | ? | 45% | 0% | 0 | 22%
O=[N+]([O-])c1ccc(CSCc2ccc([N+](=O)[O-])cc2)cc1 | -29 | 4% | 9% | 10% | -9 | 4%
NC(N)=N/N=C(\N=Nc1ccccc1)c1cccc2cccnc12 | ? | -32% | -10% | 3% | -4 | -2%
Cn1c(CNc2ccc(Cl)cc2)nnc1SCCN1CCCCC1 | 3 | -10% | 4µM* | 34% | 5 | -13%
COc1cccc(NC(=S)N/N=C2\CC(C)(C)Oc3ccc(O)cc32)c1 | 2 | ? | 7.1µM* | 26% | / | 3%
Cc1ccc(C)c(S(=O)(=O)N2CCN(C(=O)Cc3c(F)cccc3Cl)CC2)c1 | -78* | 3% | ? | 8% | 1 | 5%
COc1cc(C)c(S(=O)(=O)NC2CC(C)(C)NC(C)(C)C2)cc1C | -2 | -7% | ? | 1% | 8 | 2%
NS(=O)(=O)c1ccc(CCNC(=O)c2ccc3c(=O)n4c(nc3c2)CCCCC4)cc1 | 10 | -3% | 8% | 0% | 1 | 6%
O=C(NCc1ccccc1Cl)c1ccc(NC(=O)N2CCSc3ncccc32)cc1 | / | 6% | 10% | 1% | / | /
Cc1ccc(C(=O)CSc2nnc(CNc3ccc(C)cc3C)n2Cc2ccco2)cc1 | -42 | -17% | 10µM* | 9% | -8 | 0%
CCCCNC(=O)CC1N=C2c3ccccc3N=C(SCC(=O)Nc3cccc(OC)c3)N2C1=O (configuration not stated) | 1 | -6% | 12% | 7.1µM* | -4 | -3%
CC(NC(CCc1ccccc1)C(=O)O)C(=O)N1CCCC1C(=O)O (configuration not stated) | / | / | / | -4% | / | -1%
OCCCn1c(CCNc2nc(-c3ccc(F)cc3)cs2)nc2cc(C(F)(F)F)ccc21 | -123* | ? | ? | -2% | 17 | -4%
Fc1ccc(C(c2nnnn2C2CCCC2)N2CCc3ccccc32)cc1 (configuration not stated) | -24 | 4% | ? | 26% | -3 | -6%
Cc1ccc(-n2c(-c3ccccc3)n[nH]c2=S)c(C)c1 | -5 | 10µM* | ? | -30% | -6 | -6%
COc1cccc(C(=O)NCC(c2ccc3c(c2)OCO3)N2CCN(C)CC2)c1 (configuration not stated) | / | -4% | 4% | 2% | / | /
CSCCC1NC(=O)N(C(C)C(=O)Nc2cc(Cl)cc(Cl)c2)C1=O (configuration not stated) | -3 | 11% | 11µM* | -7% | 0 | 3%
O=C(Nc1ccccc1N1CCN(C(=O)c2ccc(Cl)cc2)CC1)c1cc(Br)ccc1Cl | -101* | 5% | 0% | 6% | -121* | -6%
CC(C)C[C@H](NC(=O)c1[nH]cnc1C(=O)N[C@@H](C)c1ccccc1)C(=O)OCc1ccccc1 | -32 | -13% | 4.5µM* | -3% | -2 | -1%
COc1ccc(C(=O)NCCSC2CCCCC2)cc1 | -112* | 3%[1.53 µM] | ? | 3% | -18 | 4%
COc1ccc2c(c1)C(=O)CC(c1ccccc1F)O2 (configuration not stated) | -3 | -1% | ? | 28% | 2 | 22%
COC(=O)c1cc(C(=O)N2CCN(c3ccccc3OC)CC2)cc([N+](=O)[O-])c1 | 31 | ? | 1µM* | -1% | 12 | 22%
O=C(NCCS(=O)(=O)N1CCN(c2ccccc2)CC1)C(c1ccccc1)c1ccccc1 | / | 0% | -2% | -3% | / | /
SMILES | KCNH2 3.1 inh | GLP1R cytotox | GLP-1R inv ag | GLS inh | hERG WT inh | GLP1R ag
CC(C)CNC(=S)Nc1ccc(Oc2ccccc2)cc1 | 4 | ? | 11µM* | -1% | -30 | 7%
O=C1C(Cc2ccccc2)Nc2ncnc(N3CCN(c4ccccc4)CC3)c2N1Cc1ccc(Br)cc1 (configuration not stated) | -10 | 34% | ? | 3% | -6 | -3%
O=C(O)COc1ccc2c(c1)O/C(=C\c1ccco1)C2=O | 3 | -8% | 1% | 10µM* | 4 | -3%
COc1ccccc1N1CCN(C(=O)CSc2nc3ccccc3nc2Cc2ccc(C)cc2)CC1 | / | -6% | ? | -7% | / | /
O=C(Nc1ccc2nc(SCC(=O)N3CCc4ccccc43)sc2c1)c1cccc(F)c1 | / | 0% | 0% | 0% | / | /
c1cncc(CSc2nnc3ccc(-c4ccncc4)nn23)c1 | 25 | 2% | 40% | -13% | -79* | 2%
CC(=O)c1ccc(OCC(O)COc2ccc(C(C)=O)cc2)cc1 | 11 | 12% | 12% | -10% | -14 | 1%
CCc1ccccc1N(C)S(=O)(=O)c1ccc2[nH]cc(C(=O)N3CCc4ccccc43)c(=O)c2c1 | -85* | -22% | ? | 9% | -24 | -29%
Cc1onc(-c2ccccc2Cl)c1C(=O)Nc1nnc(-c2ccc(Br)cc2)s1 | 11 | -18% | 10µM* | -6% | 2 | -7%
COc1cc(NC(=O)c2csc(-c3ccncc3)n2)cc(C(=O)Nc2cccc(C(F)(F)F)c2)c1 | -118* | 5% | ? | 1% | ? | 4%
CCN(CC)CC(=O)Nc1sc(C)cc1C(=O)c1ccc(C)cc1 | 29 | -1% | 10µM* | -13% | 4 | 2%
Cc1cc(C)c(S(=O)(=O)c2ccccc2)c(OC(=O)c2c(Cl)cc(Cl)cc2Cl)n1 | -30 | ? | 7.9µM* | -2% | -5 | -11%
COC(=O)c1sc(S(=O)(=O)N2CCC(C)CC2)c(C(=O)OC)c1C | 1 | 0% | -21% | -5% | -3 | 13%
